# Experimental data as given in PubChem BioAssay (NCATS).
# Results filed as inconclusive are left out. A call without a number means that no potency is given here. Calls of active or inactive are those of the source. Calls follow the shape of the dose curve; as a rule, active = well fitted inhibition curve with a large enough effect; inconclusive = small, poorly fitted or top-dose-only effect; inactive = flat fitted curve, though single readings scatter.
# Target: Calcium and integrin-binding protein 1 (Homo sapiens) (UniProt Q99828)
# Assay: Primary qHTS for Identification of Calcium Integrin Binding Protein 1 (CIB1) Competitor (AID 1508620);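 also: GST tagged CIB1 binding a fluorescein labelled alphaIIb integrin peptide tracer; top concentration of the series differs between compounds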
# Conditions: CIB1-GST / FITC-alphaIIb peptide fluorescence polarization; series mostly up to 114 µM
# Procedure, shortened: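 Fluorescence polarization competition: CIB1-GST (1 uM final) preincubated with compound 15 min at room temperature, then FITC-labeled alphaIIb peptide (100 nM final) added for another 15 min. Polarization read at Ex 480/Em 540.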
# Sequence of Calcium and integrin-binding protein 1 (Homo sapiens) (Q99828 whole entry, looked up): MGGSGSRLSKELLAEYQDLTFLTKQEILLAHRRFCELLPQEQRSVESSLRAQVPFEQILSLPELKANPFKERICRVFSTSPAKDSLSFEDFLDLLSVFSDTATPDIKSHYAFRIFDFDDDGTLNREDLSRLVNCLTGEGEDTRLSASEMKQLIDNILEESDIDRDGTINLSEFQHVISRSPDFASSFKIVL
row,SMILES,Potency
1,COc1ccc(C2Nc3ccccc3C(=O)N2C2CCCC2)cc1COc1ccc(NC(C)=O)cc1 (centres undefined),inactive
2,Cc1cc2c(s1)c1cnn(Cc3ccc(-c4ccccc4)cc3)c(=O)c1n2C,inactive
3,CC(C)CN1CC2=C(C1=O)C(c1ccccc1Cl)N=C(Nc1nc3ccccc3o1)N2 (centres undefined),inactive
4,N#Cc1cccc(NS(=O)(=O)c2ccc3c(c2)CCC(=O)N3)c1,inactive
5,COc1cc(OC)cc(-c2nnc3n2N=C(c2c(OC)cccc2OC)CS3)c1,inactive
6,Cc1ccc(NS(=O)(=O)c2cc3c(cc2C)NC(=O)CO3)cc1C,inactive
7,O=[S+]([O-])(c1cc2ccccc2o1)N1CCN([S+](=O)([O-])c2c(F)cccc2F)CC1,inactive
8,N/C(=N\c1nnc(-c2ccncc2)s1)Nc1ccc(F)c(C(F)(F)F)c1,inactive
9,O=C(Nc1ccc(-c2nc3ccccc3[nH]2)cc1)Nc1ccc2c(c1)CCCO2,inactive
10,CC(=O)Nc1sc2c(c1-c1cccc3ccccc13)CCNC2,inactive
11,Nc1nc(NCc2ccc(-c3cccnc3)cc2)c2ccccc2n1,inactive
12,O=C(OCC#CCSc1nnc(-c2cccc3ccccc23)o1)c1ccc(F)cc1,inactive
13,Oc1ccc(COc2cccc3ccccc23)c2cccnc12,inactive
14,N#Cc1nc(Nc2ccc(F)cc2)nc(NC2CCCC2)n1,inactive
15,CC(=O)Nc1sc2c(c1-c1cc3ccccc3o1)CCNC2,inactive
16,O=[N+]([O-])c1ccccc1S(=O)(=O)N1CCN(S(=O)(=O)c2ccc3c(c2)OCCO3)CC1,inactive
17,N#Cc1nc(Nc2cccc(Br)c2)nc(NC2CCCC2)n1,inactive
18,CCOC(=O)C1CCN(C(=O)CNC(=O)Nc2ccccc2Cl)CC1,inactive
19,O=C(/C=C/c1ccc(F)cc1)Nc1cccc([S+](=O)([O-])Nc2ccccc2F)c1,inactive
20,c1cncc(-c2ccc3ncnc(NCc4ccc5c(c4)OCO5)c3c2)c1,inactive
21,COCCCc1cc(F)c(S(=O)(=O)N2CCN(S(=O)(=O)c3ccc4c(c3)OCCO4)CC2)cc1F,inactive
22,COc1ccc(CN2C(=O)c3ccccc3NC2c2ccc(OC)c(COc3c(C)cc(NC(C)=O)cc3C)c2)cc1 (centres undefined),inactive
23,O=S(=O)(c1ccc2c(c1)OCCO2)N1CCN(S(=O)(=O)c2ccccc2Cl)CC1,inactive
24,O=C(c1ccc2c(c1)ncn2-c1ccc(Cl)cc1)N1CCCCC1,inactive

row,SMILES,Potency
1,COc1ccccc1NC(=O)c1ccc2ccccc2c1,inactive
2,Cc1cc(C)nc(NC(=S)N2CCN(c3nccc(C(F)(F)F)n3)CC2)c1,inactive
3,COc1cc(O)c(C(CC(=O)N2CCC(c3ccccc3)CC2)c2ccc(C)cc2)c(OC)c1 (centres undefined),inactive
4,Cc1ccc(-n2cnc3cc(C(=O)N4CCCCC4)ccc32)cc1,inactive
5,O=C(Nc1ccc(Br)c(Br)c1)Nc1nnc(-c2cccnc2)s1,inactive
6,Cc1c(Br)cc(F)c([S+](=O)([O-])N2CCN([S+](=O)([O-])c3ccc4c(c3)OCCO4)CC2)c1F,inactive
7,O=C(NC(c1ccco1)c1cc(Cl)c2cccnc2c1O)c1ccc(F)c(F)c1 (centres undefined),inactive
8,COc1cccc(C2c3c(ncn(-c4ccccc4OC)c3=N)Oc3ccc4ccccc4c32)c1 (centres undefined),inactive
9,O=C1CCc2cc(S(=O)(=O)NCc3ccccc3)ccc2N1,inactive
10,CC(=O)N1c2ccc(S(=O)(=O)Nc3ccc(C)c(C)c3)cc2CC1C (centres undefined),inactive
11,COc1cc(O)c(C(CC(=O)N2CCC[C@H](C)C2)c2ccc3c(c2)OCO3)c(OC)c1 (some centres undefined),inactive
12,O=C(NCCc1nc2ccccc2[nH]1)C1CCCCC1,inactive
13,CN(Cc1ccco1)c1ncnc2ccc(-c3ccc4c(c3)OCCO4)cc12,inactive
14,Cc1cc(C)nc(NC(=S)N2CCN(c3nc4ccccc4o3)CC2)c1,inactive
15,Cc1nnc(-c2cnn(C)c2N)n1CCc1ccccc1,inactive
16,O=C1CCCC2=C1C(c1[nH]ncc1Cl)N=C(Nc1nc3c(Br)cccc3o1)N2 (centres undefined),inactive
17,S=C(NCCCc1cnc[nH]1)NCCN(Cc1ccc(Cl)c(Cl)c1)c1ccc(Br)cn1,inactive
18,CC(=O)Nc1sc2c(c1-c1nc3ccccc3s1)CN(C(C)C)C2,inactive
19,O=C(Nc1ccc(Cl)c(Cl)c1)Nc1nnc(NC2CCNCC2)s1,inactive
20,CNc1sc(-c2cccc3ccccc23)nc1C(=O)OC,inactive
21,O=c1c2ccc(F)cc2nc2sc(Nc3ccc4c(c3)CCC4)nn12,inactive
22,COc1ccc(NC(=O)c2cnn3c(-c4ccccc4)cc(C)nc23)cc1,inactive
23,Brc1ccc(-c2csc(N3CCC(c4nn[nH]n4)CC3)n2)cc1,inactive
24,CC(C)(C)OC(=O)n1c2ccsc2c2cnn(Cc3ccccc3F)c(=O)c21,inactive

row,SMILES,Potency
1,COCC(=O)NCCc1nc2ccccc2n1CCOc1ccc(C)cc1,inactive
2,NC(=O)C1CCN(c2nc(-c3ccc(N)cc3)cs2)CC1,inactive
3,Cc1ccc(OCCn2c(CCNC(=O)c3cccc4cc[nH]c34)nc3ccccc32)cc1,inactive
4,CC(=O)c1cccc(NC(=O)c2cnn3c(C)cc(C)nc23)c1,inactive
5,O=C(Nc1ccc(-n2ccnc2)c(F)c1)Nc1nnc(-c2ccncc2)s1,inactive
6,COc1cccc(N2C(=O)c3ccccc3C2=O)c1,inactive
7,Cc1cc(C)n2ncc(C(=O)N3CCCC3)c2n1,inactive
8,Cc1cc2c(s1)c1cnn(Cc3ccc(C(C)(C)C)cc3)c(=O)c1n2C,inactive
9,COc1cccc(C2=Nn3c(nnc3-c3ccccc3OC)SC2)c1,inactive
10,FC(F)(F)c1cccc(N2CCN(C(=S)Nc3ncnc4ccccc34)CC2)c1,inactive
11,O=C(Nc1cc(C(F)(F)F)ccc1Cl)C(O)Cc1ccccc1 (centres undefined),inactive
12,CCOc1ccc(CCNC(=O)c2cc3ccccc3o2)cc1OCC,inactive
13,O=C1c2ccccc2C(=O)N1c1cccc2cccnc12,inactive
14,COC(=O)c1ccccc1S(=O)(=O)Nc1ccc(OC)cc1,inactive
15,COc1ccc(-c2nc3ccccc3c(=O)n2Cc2ccco2)cc1COc1ccc(NC(C)=O)cc1,inactive
16,COc1ccc(C2Nc3ccccc3C(=O)N2Cc2cccnc2)cc1COc1c(C)cc(NC(C)=O)cc1C (centres undefined),inactive
17,CC(=O)N1CCc2cc(S(=O)(=O)N3CCN(S(=O)(=O)c4c(F)cccc4F)CC3)ccc21,inactive
18,Cc1cccc(Cn2ncc3c4sc(C)cc4n(C)c3c2=O)c1,inactive
19,CCc1nn2c(=O)cc(N3C(C)CNCC3C)nc2s1 (centres undefined),inactive
20,N#Cc1cccc(NC(=O)Nc2nnc(-c3ccncc3)s2)c1,inactive
21,O=C(Nc1ccc(Cl)c(C(F)(F)F)c1)Nc1cccc(-c2ccncc2)n1,inactive
22,N=c1c2c(ncn1-c1ccccc1)Oc1ccc3ccccc3c1C2c1ccc2c(c1)OCO2 (centres undefined),inactive
23,O=C(OCC#CCSc1nnc(-c2cccc3ccccc23)o1)c1cccc(F)c1,inactive
24,COc1ccc(C2Nc3ccccc3C(=O)N2Cc2ccccn2)cc1COc1ccc(NC(C)=O)cc1 (centres undefined),inactive

row,SMILES,Potency
1,CC(=O)Nc1sc2c(c1-c1nc3ccccc3s1)CCN(C(C)=O)C2,inactive
2,CC(=O)c1ccc(-c2csc(N3CCC(C(N)=O)CC3)n2)cc1,inactive
3,CC(=O)Nc1ccc(OCc2cccc(-c3nc4ccccc4c(=O)n3Cc3ccco3)c2)cc1,inactive
4,C=CCNc1oc(-c2cccc(Br)c2)nc1C#N,inactive
5,CC(=O)Nc1cccc(S(=O)(=O)N2CCN(S(=O)(=O)c3c(F)cccc3F)CC2)c1,inactive
6,CS(=O)(=O)Nc1cccc(-c2cc(F)c(S(=O)(=O)N3CCN(S(=O)(=O)c4ccc5c(c4)OCCO5)CC3)cc2F)c1,inactive
7,N#Cc1nc(Nc2ccc(Br)cc2)nc(NC2CCCC2)n1,inactive
8,Cc1cc(NC(=O)Nc2nnc(-c3cccnc3)s2)ccc1Br,inactive
9,CC1=C(C(=O)NC2CCCCC2)C(c2ccccc2Br)N=C(Nc2nc3ccccc3o2)N1 (centres undefined),inactive
10,O=S1(=O)N=C(Oc2cccc(Br)c2)c2ccccc21,inactive
11,COc1ccc(C2=Nn3c(nnc3-c3cc(OC)cc(OC)c3)SC2)cc1,inactive
12,c1cncc(CNc2ncnc3ccc(-c4ccco4)cc23)c1,inactive
13,N#Cc1c(-c2ccc(Cl)cc2)no[n+]1[O-],inactive
14,COc1cccc(CNc2ccc(S(=O)(=O)Nc3nc(C)cs3)cc2)c1O,inactive
15,COc1ccc(NC(=O)C(OC(=O)CNC(=O)c2ccccc2)c2ccccc2)cc1Cl (centres undefined),inactive
16,CC(=O)N1CCN(c2ccc(NCc3ccco3)cc2)CC1,inactive
17,COc1ccc(-c2ccc3ncnc(NCc4ccc(C)o4)c3c2)cc1OC,inactive
18,Cc1ccc(NS(=O)(=O)c2cc3c(cc2-c2ccccc2)NC(=O)CO3)cc1C,inactive
19,O=C1c2ccccc2C(=O)N1c1ccccc1O,inactive
20,CS(=O)(=O)c1ccc(C(=O)OCC#CCSc2nnc(-c3cccc4ccccc34)o2)cc1,inactive
21,COC(=O)c1ccc(N2CCN(S(=O)(=O)c3ccc4c(c3)CC(=O)N4)CC2)cc1,inactive
22,O=C1c2ccccc2C(=O)N1c1ncccc1O,inactive
